PubChem BioAssay (NCATS)
Inconclusive results are not listed. Activity calls are given as the source filed them. Calls follow the shape of the dose curve; as a rule, active = well fitted cell-killing curve with a large enough effect; inconclusive = small, poorly fitted or top-dose-only effect, or effect the other way; inactive = flat fitted curve, though single readings scatter.

How the values were obtained:
Experiment in all cases: Primary qHTS to identify gynecologic anti-cancer compounds using libraries of approved drugs and bioactive compounds (AID 1345084); also: nearly all actives have a fitted effect of over 55% in size
[1] = system: C33A; conditions: Gynecologic cancer cell panel viability, ATPlite luminescence, 48 h; series mostly up to 57.5 µM
In short: (§1)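 Five-concentration response, 48 h; readout is ATP-driven luciferase luminescence.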

[2] = system: CAOV3; conditions: Gynecologic cancer cell panel viability, ATPlite luminescence, 48 h; series mostly up to 57.5 µM
In short: as §1

[3] = system: CASKI; conditions: Gynecologic cancer cell panel viability, ATPlite luminescence, 48 h; series mostly up to 57.5 µM
In short: as §1

[4] = system: Es-2; conditions: Gynecologic cancer cell panel viability, ATPlite luminescence, 48 h; series mostly up to 57.5 µM
In short: as §1

[5] = system: HeLa; conditions: Gynecologic cancer cell panel viability, ATPlite luminescence, 48 h; series mostly up to 57.5 µM
In short: as §1

[6] = system: Hek293T; conditions: Gynecologic cancer cell panel viability, ATPlite luminescence, 48 h, control line for the selectivity index; series mostly up to 57.5 µM
In short: as §1

[7] = system: JEG-3; conditions: Gynecologic cancer cell panel viability, ATPlite luminescence, 48 h; series mostly up to 57.5 µM
In short: as §1

[8] = system: OV90; conditions: Gynecologic cancer cell panel viability, ATPlite luminescence, 48 h; series mostly up to 57.5 µM
In short: as §1

[9] = system: PA-1; conditions: Gynecologic cancer cell panel viability, ATPlite luminescence, 48 h; series mostly up to 57.5 µM
In short: as §1

[10] = system: SKOV3; conditions: Gynecologic cancer cell panel viability, ATPlite luminescence, 48 h; series mostly up to 57.5 µM
In short: as §1

[11] = system: Tov-21-G; conditions: Gynecologic cancer cell panel viability, ATPlite luminescence, 48 h; series mostly up to 57.5 µM
In short: as §1

[12] = system: Tov112D; conditions: Gynecologic cancer cell panel viability, ATPlite luminescence, 48 h; series mostly up to 57.5 µM
In short: as §1

Measured: Potency

COc1cc2c3c(cc4ccccc4c3c1O)NC2=O
inactive: all assays above

O=C(Nc1ccccc1-c1cn2c(CN3CCNCC3)csc2n1)c1ccc2ccccc2n1
inactive: all assays above

O=C(/C=C/c1ccc(O)cc1)OC1[C@H](O)CC(O)(C(=O)O)C[C@H]1O (stereo partly drawn)
inactive: all assays above

COc1cccc2cc3c(c(O[C@@H]4O[C@H](CO[C@@H]5O[C@H](CO)[C@@H](O)[C@H](O)[C@H]5O)[C@@H](O)[C@H](O)[C@H]4O)c12)C(C)OC3=O (stereo partly drawn)
inactive: all assays above

Nc1ncnc2c([C@@H]3N[C@H](CO)[C@@H](O)[C@H]3O)c[nH]c12
inactive: all assays above

CC(C)C(C(=O)N(C)C(C)C(N)=O)N(C)C(=O)C1CCCN1C(=O)/C=C/C=C/C(O)C(C)O (stereo not drawn)
inactive: all assays above

COC(=O)C1=COC(OC2OC(CO)C(O)C(O)C2O)C2C1C=CC2(O)CO (stereo not drawn)
inactive: all assays above

COc1cc(C(=O)OC[C@@]2(O)CO[C@@H](O[C@H]3[C@H](Oc4ccc(C(=O)O)cc4OC)O[C@H](CO)[C@@H](O)[C@@H]3O)[C@@H]2O)ccc1O
inactive: all assays above

CC1(C(=O)O)CCCC2(C)C3CCC4CC3(CCC12)CC4=O (stereo not drawn)
inactive: all assays above

CC(C)(C)NCCCNC(=O)c1cccc(Br)c1
inactive: all assays above

O=C(CCCCN1CCOCC1)Nc1ccc(-c2cccnc2)cc1
inactive: all assays above

O=C(CCc1nnc2n(Cc3ccc(Cl)cc3)c(=O)c3ccccc3n12)NCCC1=CCCCC1
inactive: all assays above

COc1c2c(c(C)c3c1C(=O)OC3)O[C@@]1(C)CCC3(C(C)(C)O)OC(=O)CC[C@]3(C)[C@H]1C2 (stereo partly drawn)
inactive: all assays above

CN(C)CCn1cc(S(=O)(=O)c2cccc(F)c2)c2cccnc21
inactive: all assays above
